Results from PubChem BioAssay (NCI).
Compounds without any hit were thinned out: in the full panel of roughly 83,000, 20% have a hit.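 Step 1: grow cells in 96-well plates. Step 2: add test compound at a single concentration. Step 3: incubate 48 h. Step 4: record percent growth.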 Activity calls are given as the source filed them. How the source made its calls: active means growth percent below 10; inactive means the rest.

What was measured:
Assay in all cases: NCI-60 one-dose screen, 48 h (100 = growth as untreated, 0 = no growth, -100 = all killed)
Settings in all cases: 10 µM unless noted
NCI-H23 lung = tested on: NCI-H23 lung
NCI-H226 lung = tested on: NCI-H226 lung
NCI-H322M lung = tested on: NCI-H322M lung
HOP-62 NSCLC = tested on: HOP-62 NSCLC
NCI-H460 lung = tested on: NCI-H460 lung
HOP-92 NSCLC = tested on: HOP-92 NSCLC
NCI-H522 lung = tested on: NCI-H522 lung
A549/ATCC NSCLC = tested on: A549/ATCC NSCLC
786-0 renal = tested on: 786-0 renal
COLO 205 colon = tested on: COLO 205 colon
DU-145 prostate = tested on: DU-145 prostate
K-562 leukemia = tested on: K-562 leukemia
MALME-3M melanoma = tested on: MALME-3M melanoma
MDA-MB-231 breast = tested on: MDA-MB-231 breast
RXF 393 renal = tested on: RXF 393 renal
SF-268 CNS = tested on: SF-268 CNS
SF-295 CNS = tested on: SF-295 CNS
SF-539 CNS = tested on: SF-539 CNS
UACC-257 melanoma = tested on: UACC-257 melanoma
M14 melanoma = tested on: M14 melanoma

Measured: growth

CC(=O)CC(c1cccs1)c1c(-c2ccccc2)[nH]c2ccccc12 (stereo not given)
inactive: NCI-H23 lung 66% | NCI-H226 lung 84.3% | NCI-H322M lung 91.4% | HOP-62 NSCLC 89.5% | NCI-H460 lung 98.4% | HOP-92 NSCLC 72.6% | NCI-H522 lung 80.6% | A549/ATCC NSCLC 91.3% | 786-0 renal 98.9% | COLO 205 colon 107% | DU-145 prostate 103% | K-562 leukemia 77.2% | MALME-3M melanoma 104% | MDA-MB-231 breast 86.9% | RXF 393 renal 99.9% | SF-268 CNS 85.6% | SF-295 CNS 80.4% | SF-539 CNS 98.9% | UACC-257 melanoma 103% | M14 melanoma 94.5%

COc1cc(-c2nc3sccn3c2-c2ccnc(NCCCNS(=O)(=O)c3ccc(F)cc3)n2)ccc1F
inactive: NCI-H23 lung 52.6% | NCI-H226 lung 52.1% | NCI-H322M lung 102% | HOP-62 NSCLC 90.2% | NCI-H460 lung 79.5% | HOP-92 NSCLC 79.4% | NCI-H522 lung 47.7% | A549/ATCC NSCLC 83.2% | 786-0 renal 96.7% | COLO 205 colon 56.9% | DU-145 prostate 76.1% | K-562 leukemia 38.2% | MALME-3M melanoma 75.1% | MDA-MB-231 breast 86.1% | RXF 393 renal 71.6% | SF-268 CNS 74.2% | SF-295 CNS 57.1% | SF-539 CNS 95.6% | UACC-257 melanoma 77.8% | M14 melanoma 53.6%

Nc1ccccc1-c1cc2c(c3c1[nH]c1ccccc13)CCCCC2
inactive: NCI-H23 lung 90.5% | NCI-H226 lung 117% | NCI-H322M lung 99% | HOP-62 NSCLC 105% | NCI-H460 lung 97.2% | HOP-92 NSCLC 105% | NCI-H522 lung 84.8% | A549/ATCC NSCLC 95.8% | 786-0 renal 89.3% | COLO 205 colon 101% | DU-145 prostate 102% | K-562 leukemia 98% | MALME-3M melanoma 117% | MDA-MB-231 breast 90.3% | RXF 393 renal 113% | SF-268 CNS 97.2% | SF-295 CNS 103% | SF-539 CNS 116% | UACC-257 melanoma 105% | M14 melanoma 92.5%

O=C1CSC(c2c(Cl)cccc2Cl)N1c1nc(Cl)cc(=O)[nH]1 (stereo not given)
inactive: NCI-H23 lung 104% | NCI-H226 lung 99.8% | NCI-H322M lung 177% | HOP-62 NSCLC 95.8% | NCI-H460 lung 101% | HOP-92 NSCLC 65% | NCI-H522 lung 75.8% | A549/ATCC NSCLC 103% | 786-0 renal 90.7% | COLO 205 colon 111% | DU-145 prostate 123% | K-562 leukemia 93.2% | MALME-3M melanoma 216% | MDA-MB-231 breast 108% | RXF 393 renal 113% | SF-268 CNS 106% | SF-295 CNS 91.3% | SF-539 CNS 102% | UACC-257 melanoma 99.6% | M14 melanoma 106%

CCN1C(=O)N(CC)C2Nn3c(s/c(=C4\C(=O)N(CC(C)C)c5ccccc54)c3=O)=NC21 (stereo not given)
inactive: NCI-H23 lung 43% | NCI-H226 lung 84.1% | NCI-H322M lung 64.9% | HOP-62 NSCLC 55.2% | NCI-H460 lung 24.5% | HOP-92 NSCLC 81.2% | NCI-H522 lung 15.9% | A549/ATCC NSCLC 44.6% | 786-0 renal 35.3% | DU-145 prostate 34.5% | K-562 leukemia 15.6% | MALME-3M melanoma 70% | MDA-MB-231 breast 19.6% | SF-268 CNS 66.1% | SF-295 CNS 42.4% | UACC-257 melanoma 87.5% | M14 melanoma 18.9%
active: COLO 205 colon 4.64% | RXF 393 renal -3.71% | SF-539 CNS 7.6%

CCOC(=O)c1cnn2c3ccccc3n(S(=O)(=O)c3ccc(OC)cc3)c12
active: COLO 205 colon -19.4% | RXF 393 renal -6.6% | SF-539 CNS -3.57%
inactive: NCI-H23 lung 28.2% | NCI-H226 lung 19.9% | NCI-H322M lung 53.7% | HOP-62 NSCLC 35% | NCI-H460 lung 18.4% | HOP-92 NSCLC 59.9% | NCI-H522 lung 20.6% | A549/ATCC NSCLC 28.5% | 786-0 renal 40.5% | DU-145 prostate 14.8% | K-562 leukemia 11.2% | MALME-3M melanoma 60.7% | MDA-MB-231 breast 10.2% | SF-268 CNS 44.7% | SF-295 CNS 14.1% | UACC-257 melanoma 80.1% | M14 melanoma 25.3%

Cc1cc(=O)oc2cc(OC(=O)N3CCN(C)CC3)ccc12
inactive: NCI-H23 lung 99.6% | NCI-H226 lung 101% | NCI-H322M lung 105% | HOP-62 NSCLC 104% | NCI-H460 lung 107% | HOP-92 NSCLC 103% | NCI-H522 lung 98.9% | A549/ATCC NSCLC 103% | 786-0 renal 108% | COLO 205 colon 116% | DU-145 prostate 110% | K-562 leukemia 90.3% | MALME-3M melanoma 103% | MDA-MB-231 breast 104% | RXF 393 renal 121% | SF-268 CNS 101% | SF-295 CNS 104% | SF-539 CNS 96.3% | UACC-257 melanoma 106% | M14 melanoma 95.5%

COc1cc(C)c(Cc2cnc(N)nc2N)cc1OC
inactive: NCI-H23 lung 101% | NCI-H226 lung 93.9% | NCI-H322M lung 103% | HOP-62 NSCLC 97.1% | NCI-H460 lung 111% | HOP-92 NSCLC 88.9% | NCI-H522 lung 95.9% | A549/ATCC NSCLC 103% | 786-0 renal 103% | COLO 205 colon 117% | DU-145 prostate 120% | K-562 leukemia 110% | MALME-3M melanoma 99.3% | MDA-MB-231 breast 109% | RXF 393 renal 123% | SF-268 CNS 108% | SF-295 CNS 103% | SF-539 CNS 98.6% | UACC-257 melanoma 111% | M14 melanoma 105%
